Assay results published in PubChem BioAssay (Tox21).
Records with an inconclusive call do not appear. Active and inactive are the calls of the source. Unless noted, the call rests on the fitted dose curve; in most records, active means well fitted curve in the direction sought with a large enough effect in the repeat runs; inconclusive means weak or mixed curves; inactive means no such curve, though single readings can be large; an effect the other way counts as inactive or inconclusive.

How the values were obtained:
[1] = qHTS assay to identify small molecule agonists of the androgen receptor (AR) signaling pathway in the presence of an antagonist - cell viability counter screen (AID 1259379);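 further: MDA-kb2 human breast cancer cells carrying an MMTV luciferase reporter; series mostly up to about 92 µM; nearly all actives have a fitted effect of over 25% in size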
Summary of the method: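 Cytotoxicity is assessed by CellTiter-Fluor in MDA-kb2 cells carrying an MMTV-driven luciferase reporter. Cells receive 3.0uM nilutamide plus compounds at 15 concentrations and incubate 16 hr at 37C without CO2 before fluorescence reading.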

[2] = qHTS assay to identify small molecule agonists of the estrogen receptor beta (ER-beta) signaling pathway - cell viability counter screen (AID 1259380); further: nearly all actives have a fitted effect of over 30% in size
Summary of the method: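 Cytotoxicity is measured in parallel with the reporter screen: after 16 hr compound exposure at 37C and a 2 hr LiveBLAzer step, CellTiter-Glo is added to the same ER-beta-UAS-bla HEK293T wells and luminescence read after 30 min.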

[3] = target: Androgen receptor (Homo sapiens) (UniProt P10275); test: qHTS assay to identify small molecule agonists of the androgen receptor (AR) signaling pathway in the presence of an antagonist (AID 1259381; calls by dose curve; further: nearly all actives have a fitted effect of over 15% in size)
Chain of Androgen receptor (Homo sapiens) (P10275 whole entry, looked up): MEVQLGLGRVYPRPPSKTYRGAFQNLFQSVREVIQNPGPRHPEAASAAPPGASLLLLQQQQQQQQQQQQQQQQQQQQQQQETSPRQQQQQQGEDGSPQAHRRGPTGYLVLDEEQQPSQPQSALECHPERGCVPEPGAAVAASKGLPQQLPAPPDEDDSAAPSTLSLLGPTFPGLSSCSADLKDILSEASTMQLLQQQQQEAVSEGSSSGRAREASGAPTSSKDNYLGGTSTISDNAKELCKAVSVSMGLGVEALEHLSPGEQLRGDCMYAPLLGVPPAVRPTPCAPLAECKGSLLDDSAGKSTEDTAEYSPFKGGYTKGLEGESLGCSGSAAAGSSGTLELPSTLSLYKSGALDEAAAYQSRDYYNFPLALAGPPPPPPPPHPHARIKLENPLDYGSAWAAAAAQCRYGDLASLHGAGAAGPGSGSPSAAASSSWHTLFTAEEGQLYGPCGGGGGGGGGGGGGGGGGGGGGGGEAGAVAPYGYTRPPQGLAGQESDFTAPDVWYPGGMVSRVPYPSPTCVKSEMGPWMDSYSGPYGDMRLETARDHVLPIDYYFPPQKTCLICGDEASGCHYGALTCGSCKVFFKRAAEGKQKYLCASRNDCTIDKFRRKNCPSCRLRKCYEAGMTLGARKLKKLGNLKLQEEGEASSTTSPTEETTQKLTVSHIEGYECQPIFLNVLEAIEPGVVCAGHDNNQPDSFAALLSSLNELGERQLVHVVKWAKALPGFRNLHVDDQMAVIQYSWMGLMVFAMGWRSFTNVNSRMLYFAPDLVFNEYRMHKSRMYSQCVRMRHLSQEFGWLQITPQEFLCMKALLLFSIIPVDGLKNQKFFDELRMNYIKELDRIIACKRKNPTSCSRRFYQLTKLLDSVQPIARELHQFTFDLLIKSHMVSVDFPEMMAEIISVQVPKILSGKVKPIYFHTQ
Summary of the method: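 Agonist-mode confirmation screen: human MDA-kb2 cells stably expressing luciferase under an MMTV promoter bearing AR and GR response elements, co-treated with 3.0uM nilutamide (final). Luminescence measured after 16hr compound incubation.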

[4] = qHTS assay to identify small molecule antagonists of the estrogen receptor beta (ER-beta) signaling pathway - cell viability counter screen (AID 1259382);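 further: HEK293T cells carrying ER-beta-UAS-bla reporter stimulated with estradiol; series mostly up to about 92 µM; nearly all actives have a fitted effect of over 55% in size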
Summary of the method: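 Cytotoxicity counter screen multiplexed with the beta-lactamase antagonist assay: GripTite HEK293T ER-beta-bla cells were treated 16 hr with test chemicals in the presence of 1nM 17-beta-estradiol, and viability was measured by CellTiter-Glo.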

[5] = qHTS assay to identify small molecule agonists or antagonists of the thyroid stimulating hormone receptor (TSHR) signaling pathway - wild type cell line counter screen (AID 1259384; calls by dose curve)
Summary of the method: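 Counter screen in untransfected Hek293: compounds (15-point titration, triplicate) plus phosphodiesterase inhibitor Ro20-1724 added after 18 h plating; 30 min RT. Intracellular cAMP via competitive d2/cryptate immunoassay, 1 h incubation.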

[6] = qHTS assay to identify small molecule agonists of the estrogen receptor alpha (ER-alpha) signaling pathway in the presence of an antagonist - cell viability counter screen (AID 1259386);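 further: series mostly up to about 92 µM; cells exposed to compounds for 22 h at 37 °C before the viability read; nearly all actives have a fitted effect of over 30% in size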
Summary of the method: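 Cytotoxicity was measured in parallel with the ERE-luciferase agonist screen, in the same wells. The cells were VM7Luc4E2, which endogenously express ER-alpha, and treatment was with compounds plus 10.0nM ICI-182,780 for 22hr.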

[7] = target: Estrogen receptor (Homo sapiens) (UniProt P03372); test: qHTS assay to identify small molecule agonists of the estrogen receptor alpha (ER-alpha) signaling pathway in the presence of an antagonist (AID 1259383; calls by dose curve; further: top concentration of the series differs between compounds; nearly all actives have a fitted effect of over 15% in size)
Chain of Estrogen receptor (Homo sapiens) (P03372 whole entry, looked up): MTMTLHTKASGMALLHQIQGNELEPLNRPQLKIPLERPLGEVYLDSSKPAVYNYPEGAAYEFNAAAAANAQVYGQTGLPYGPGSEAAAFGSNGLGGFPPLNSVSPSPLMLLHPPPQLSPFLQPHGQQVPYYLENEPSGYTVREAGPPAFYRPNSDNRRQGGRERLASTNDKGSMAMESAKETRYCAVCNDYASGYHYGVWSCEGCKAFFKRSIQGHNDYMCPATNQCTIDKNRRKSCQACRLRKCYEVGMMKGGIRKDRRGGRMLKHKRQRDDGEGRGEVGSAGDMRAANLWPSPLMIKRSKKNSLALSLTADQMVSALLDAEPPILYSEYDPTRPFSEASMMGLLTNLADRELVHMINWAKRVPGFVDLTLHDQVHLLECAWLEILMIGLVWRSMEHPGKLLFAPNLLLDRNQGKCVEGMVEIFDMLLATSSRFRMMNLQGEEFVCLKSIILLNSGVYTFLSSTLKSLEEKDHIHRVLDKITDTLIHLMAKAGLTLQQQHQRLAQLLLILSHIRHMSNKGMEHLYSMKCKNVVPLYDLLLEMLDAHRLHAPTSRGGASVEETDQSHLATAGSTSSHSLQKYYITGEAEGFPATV
Summary of the method: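 Agonist-mode confirmation in the presence of the ER antagonist ICI-182,780 at 10.0nM final. Breast-derived VM7Luc4E2 reporter cells were exposed to compounds for 22hr, and ERE-driven luciferase was quantified by luminescence.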

[8] = target: Thyrotropin receptor (Homo sapiens) (UniProt P16473); test: qHTS assay to identify small molecule antagonists of the thyroid stimulating hormone receptor (TSHR) signaling pathway (AID 1259385; calls by dose curve; further: nearly all actives have a fitted effect of over 20% in size)
Chain of Thyrotropin receptor (Homo sapiens) (P16473 whole entry, looked up): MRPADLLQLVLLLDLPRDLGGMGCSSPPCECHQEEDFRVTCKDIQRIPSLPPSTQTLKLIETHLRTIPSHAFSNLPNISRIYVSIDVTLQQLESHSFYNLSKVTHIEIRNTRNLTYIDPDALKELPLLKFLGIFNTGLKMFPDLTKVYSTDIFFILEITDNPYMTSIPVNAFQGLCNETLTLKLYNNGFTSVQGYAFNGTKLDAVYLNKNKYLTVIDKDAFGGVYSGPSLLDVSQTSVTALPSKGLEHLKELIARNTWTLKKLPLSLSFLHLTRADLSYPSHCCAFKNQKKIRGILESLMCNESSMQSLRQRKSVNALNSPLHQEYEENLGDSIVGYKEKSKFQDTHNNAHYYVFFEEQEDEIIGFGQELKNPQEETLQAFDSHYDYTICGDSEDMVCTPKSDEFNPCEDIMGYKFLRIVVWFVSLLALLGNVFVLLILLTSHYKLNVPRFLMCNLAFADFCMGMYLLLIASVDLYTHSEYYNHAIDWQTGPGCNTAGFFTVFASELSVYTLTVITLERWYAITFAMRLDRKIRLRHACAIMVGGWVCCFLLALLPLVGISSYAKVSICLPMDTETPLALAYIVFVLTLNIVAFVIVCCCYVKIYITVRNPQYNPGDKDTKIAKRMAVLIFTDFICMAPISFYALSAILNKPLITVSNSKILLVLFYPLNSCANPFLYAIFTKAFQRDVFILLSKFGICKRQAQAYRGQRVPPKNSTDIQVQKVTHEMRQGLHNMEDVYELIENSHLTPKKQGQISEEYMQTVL
Summary of the method: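 Antagonist mode: compound-treated TSHR-expressing HEK293 cells were stimulated with 1.5 ng/mL TSH (final) in presence of Ro20-1724 for 30 min at RT. HTRF cAMP detection after 1 h; each compound tested at 15 concentrations, triplicate.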
On the % scale 0 is the no-effect control and ±100 the full control effect.

NC(=S)N/N=C/c1cccnc1
inactive: Potency [1] | Potency [2] | Potency [3] | Potency [4] | Potency [5] | Potency [6]

Oc1ccc2c(c1)OCO2
inactive: Potency [1] | Potency [2] | Potency [4] | Potency [7] | Potency [5] | Potency [8]

O=C(CC(=O)c1ccccc1)c1ccccc1
inactive: Potency [1] | Potency [2] | Potency [4] | Potency [6]

CCN(CCO)CCCC(C)Nc1ccnc2cc(Cl)ccc12 (stereo not given)
inactive: activity change, negative = cytotoxicity [1] -1.54% [at 8.39 µM] | activity change, negative = cytotoxicity [2] 3.81% [at 8.39 µM] | cAMP activity change [5] -5.44% [at 8.39 µM, active compounds read high] | activity change, negative = inhibition [8] -2.73% [at 8.39 µM] | activity change, negative = cytotoxicity [6] -3.53% [at 8.39 µM]

N#Cc1c(F)cccc1F
inactive: Potency [1] | Potency [2] | Potency [4] | Potency [5] | Potency [8] | Potency [6]

CC(C(=O)O)c1ccc(C(=O)c2ccccc2)s1 (stereo not given)
inactive: Potency [1] | Potency [2] | Potency [4] | Potency [6]

CN(c1nccc(=O)[nH]1)C1CCN(c2nc3ccccc3n2Cc2ccc(F)cc2)CC1
inactive: Potency [1] | Potency [4] | Potency [7] | Potency [5] | Potency [8] | Potency [6]

O=c1[nH]cnc2ccccc12
inactive: Potency [1] | Potency [2] | Potency [7] | Potency [5] | Potency [6]

CC1=CCC(C(C)C)C=C1 (stereo not given)
inactive: Potency [1] | Potency [2] | Potency [4] | Potency [7] | Potency [6]

CC(C)(C)C1CCCCC1O (stereo not given)
inactive: Potency [1] | Potency [4] | Potency [7] | Potency [5] | Potency [6]

C=CC[N+]1([C@H]2C[C@H]3[C@@H]4CC[C@H]5C[C@H](OC(C)=O)[C@@H](N6CCCCC6)C[C@]5(C)[C@H]4CC[C@]3(C)[C@H]2OC(=O)CC)CCCCC1
inactive: Potency [1] | Potency [2] | Potency [7] | Potency [5] | Potency [8] | Potency [6]

FC(F)(F)C(F)(F)C(F)(F)C(F)(F)C(F)(F)C(F)(F)CCI
inactive: Potency [1] | Potency [2] | Potency [7] | Potency [8] | Potency [6]

CCCC[C@H]1CN(CC2CCOCC2)C(=O)OC12CCN(C1(C)CCN(C(=O)c3c(C)ncnc3C)CC1)CC2
inactive: Potency [1] | Potency [2] | Potency [4] | Potency [5] | Potency [8] | Potency [6]

O=S1(=O)N=C(O)c2ccccc21
inactive: Potency [1] | Potency [2] | Potency [4] | Potency [8] | Potency [6]

CN(C)C/C=C(/c1ccc(Br)cc1)c1cccnc1
inactive: Potency [1] | Potency [2] | Potency [4] | Potency [5] | Potency [6]

CCCCCCCC/C=C\CCCCCCCC(N)=O
inactive: Potency [1] | Potency [3] | Potency [4] | Potency [8] | Potency [6]

COCCO
inactive: Potency [1] | Potency [2] | Potency [4] | Potency [7] | Potency [6]

O=C(O)c1cccc(N(Cc2cccnc2)c2ccc(OC(F)F)c(OC(F)F)c2)c1
inactive: Potency [1] | Potency [3] | Potency [5] | Potency [8] | Potency [6]

C=CC(C)(CCC=C(C)C)OC(=O)c1ccccc1 (stereo not given)
inactive: Potency [1] | Potency [2] | Potency [4] | Potency [5] | Potency [8] | Potency [6]

COc1ccc2[nH]c(S(=O)Cc3ncc(C)c(OC)c3C)nc2n1 (stereo not given)
inactive: Potency [1] | Potency [2] | Potency [4] | Potency [7] | Potency [6]
